Bcl-xL primary: inhibitors of human Bcl-xL, primary screen, biochemical, fluorescence polarization, HTS; GST-Bcl-xL / FITC-Bim BH3 peptide fluorescence polarization; inhibition, % at 10.9 µM; 320,000 compounds, 0.7% hits; AID 2129, 2009;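 active = inhibition above the mean of all tested compounds plus 3 SD, cutoff set per campaign, cut at about 30% in these data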;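 also: 0% = DMSO wells and 100% = unlabeled Bim-BH3 peptide competitor; inhibitors lower millipolarization by displacing the labeled peptide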
Mcl1-Bid inh: Mcl-1/Bid binding inhibitors, primary screen, biochemical, TR-FRET, 1536-well; TR-FRET Mcl-1/Bid-Dy647 peptide binding; inhibition, % at 21.7 µM; 220,000 compounds, 0.97% hits; AID 1021, 2008;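 active = compounds that cut the binding signal by more than half at the single screening dose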;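 also: His-tagged Mcl-1 with europium anti-His antibody binding Bid BH3 peptide; 0% = Mcl-1 plus peptide wells and 100% = peptide-only wells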
Mcl-1 Bim block: inhibitors of Bim peptide binding to Mcl-1, primary screen, biochemical, bead-based flow cytometry, multiplex; Bim peptide-Mcl-1 binding; inhibition, % at 10 µM; 190,000 compounds, 0.1% hits; Induced myeloid leukemia cell differentiation protein Mcl-1 (Homo sapiens), Q07820; in the data active = inhibition above about 40%;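 also: 0% = no compound tracer wells and 100% = peptide blocker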
MCL1-BIM inh: inhibitors of MCL1 binding to BIM-BH3, primary screen, biochemical, fluorescence polarization. inhibition, % at 10.9 µM. 320,000 compounds, 0.68% hits. AID 2057, 2009. Induced myeloid leukemia cell differentiation protein Mcl-1 (Homo sapiens), Q07820. GST-MCL1 / FITC-Bim-BH3 fluorescence polarization;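 active = inhibition above the mean inhibition of all tested compounds plus 3 SD, set per campaign, cut at about 40% in these data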;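 also: 0% = DMSO wells and 100% = unlabeled Bim-BH3 peptide control; higher means more loss of mP so more displacement of Bim peptide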
Mcl1 Noxa PPI: Mcl-1/Noxa binding inhibitors, primary screen, biochemical, TR-FRET, 1536-well; Induced myeloid leukemia cell differentiation protein Mcl-1 (Homo sapiens), Q07820; TR-FRET Mcl-1/Noxa peptide binding, 2 h; inhibition, % at 21.7 µM; 220,000 compounds, 1.5% hits; AID 1022, 2008;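 active = compounds that cut the protein-peptide binding signal by more than 50% relative to plate controls in a single-dose test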;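 also: His-tagged Mcl-1 with rhodamine Noxa BH3 peptide and terbium anti-His antibody; 0% = Mcl-1 plus Noxa peptide wells and 100% = peptide-only wells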
GLD-1 RNA inh: GLD-1/TGE RNA complex disruptors, primary screen, biochemical, fluorescence polarization; Female germline-specific tumor suppressor gld-1 (Caenorhabditis elegans), Q17339; purified GLD-1 + fluorescein TGE RNA; inhibition, % at 5.96 µM; 320,000 compounds, 0.44% hits;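 active = percent inhibition above a per-plate cutoff, the plate mean of test compounds plus 3 SD, cut at about 30% in these data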;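 also: 0% = DMSO wells with GLD-1 and probe and 100% = wells lacking GLD-1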
Target sequence (Q17339 whole entry, looked up): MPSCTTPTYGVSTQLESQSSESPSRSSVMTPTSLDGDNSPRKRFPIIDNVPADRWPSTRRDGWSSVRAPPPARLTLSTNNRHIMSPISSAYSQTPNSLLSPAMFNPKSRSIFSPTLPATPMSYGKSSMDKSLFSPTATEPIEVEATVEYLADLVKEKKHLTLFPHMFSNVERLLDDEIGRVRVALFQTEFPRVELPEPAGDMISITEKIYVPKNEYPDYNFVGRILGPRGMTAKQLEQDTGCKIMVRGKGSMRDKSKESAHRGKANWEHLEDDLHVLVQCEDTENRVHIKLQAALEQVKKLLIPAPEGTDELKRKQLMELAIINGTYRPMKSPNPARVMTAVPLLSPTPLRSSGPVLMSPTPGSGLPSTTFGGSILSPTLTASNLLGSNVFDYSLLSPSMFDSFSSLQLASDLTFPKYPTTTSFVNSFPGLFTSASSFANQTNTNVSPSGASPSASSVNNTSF
Starred values were filed as active, the others as inactive; . = no result given. In the library only some 2.3% were active in any assay of this set; here they are far more common.

SMILES	Bcl-xL primary	Mcl1-Bid inh	Mcl-1 Bim block	MCL1-BIM inh	Mcl1 Noxa PPI	GLD-1 RNA inh
COc1cccc(N/C=C/c2onc(C)c2[N+](=O)[O-])c1	-42	19	0	-71	55*	-6
COc1ccc(C(=O)NC(=S)Nc2ccc(N3CCCC3)cc2)cc1	4	-31	0	12	17	6
COC(=O)CCC(=O)OC1(C)C(=O)C2=CN(c3ccc(OC)cc3)C(c3ccc(OC)cc3)=CC2=C(Br)C1=O (centres undefined)	19	.	.	13	.	13
C=CCNC(=S)NNC(=O)c1ccccc1	3	-41	0	9	3	2
Cn1c(=O)c2c(C(=O)O)cc(-c3ccccc3)nc2n(Cc2ccccc2)c1=O	38*	.	.	35	.	22
CCOC(=O)c1sc2nc3c(SCCC(=O)O)cc(C(=O)c4cc(OC)ccc4O)cn3c(=O)c2c1C	.	85*	0	.	87*	.
CCOC(=O)Cn1c2ccccc2n2nc(CCC(=O)O)c(=O)nc12	3	-7	-2	-6	3	0
CCN(CC)S(=O)(=O)c1ccc(N2CCCCC2)c(NC(=O)C2=COCCO2)c1	4	.	.	2	.	7
CN(Cc1ccccc1)C(=O)NC1CCCCC1	5	-6	.	-1	-10	-8
CC(C)[C@H](NC(=O)N1CC(=O)Nc2ccccc21)C(=O)N1CCC[C@H]1C(=O)O	0	.	.	-5	.	-6
COc1cc([N+](=O)[O-])ccc1NC(=O)COC(=O)c1ccc(NC(N)=O)cc1	-7	61*	.	26	72*	1
COc1ccc(C(=O)Nc2ccc(N3CCCC3)cc2)cc1	15	-47	-2	12	86*	-7
COc1ccc2nc(NC(=O)c3cccc(-c4cc5ccccc5oc4=O)c3)sc2c1	-9	87*	-2	-14	54*	6
Cc1cc(NC(=O)CSc2cn(CC(=O)N(C(C)C)C(C)C)c3ccccc23)no1	3	.	.	-4	.	1
O=C(NCCc1ccccc1)C1CCN(S(=O)(=O)c2ccc(-c3nn[nH]n3)cc2)CC1	5	88*	-3	-6	9	-2
O=C(Nc1ccc(S(=O)(=O)N2CCOCC2)cc1)c1c(F)cccc1F	6	.	.	-3	.	0
O=C1NC(=O)/C(=C\c2ccc(Br)o2)S1	17	.	.	36	.	6
CCc1nc(C)ccc1OCC(=O)O	-2	22	-1	-8	20	4
COc1ccc(Cl)cc1NC(=O)C(C)N1CCN(C/C=C/c2ccccc2)CC1 (centres undefined)	7	51*	-5	3	28	3
CCC1CSC(Nc2ccc(C(=O)/C=C/c3cccc(C)c3)cc2)=N1 (centres undefined)	-8	26	0	-9	85*	-6
Cc1ccc(/C=C2\Oc3c(ccc(O)c3CN3CCN(C)CC3)C2=O)cc1	46*	0	0	42*	-13	4
O=C(N/N=C/c1ccc(O)cc1)c1cccc(N/N=C/c2ccc(O)cc2)c1	10	-31	.	3	80*	0
CCOc1ncccc1C(=O)OCC(=O)N(CC(C)C)C1CCS(=O)(=O)C1 (centres undefined)	91*	-21	0	1	-16	0
O=c1oc2ccccc2nc1/C=C(O)/C=C/c1ccc(F)cc1	-14	-48	-2	-34	22	-5
Cc1ccc(-n2c(O)c(C=Nc3ccccc3-c3n[nH]c(=S)[nH]c3=O)c3ccccc3c2=O)c(C)c1	20	-66	-4	23	63*	-5
SMILES	Bcl-xL primary	Mcl1-Bid inh	Mcl-1 Bim block	MCL1-BIM inh	Mcl1 Noxa PPI	GLD-1 RNA inh
O=C(O)c1cccc(NC2=C(Cl)C(=O)c3ccccc3C2=O)c1	.	17	6	.	87*	.
O=C(Nc1ccc([N+](=O)[O-])cc1)Nc1nc(-c2ccc(Cl)s2)cs1	-1	29	-4	0	82*	0
Cc1ccc(C(=O)NNC2=Nc3cccc4cccc2c34)cc1	0	20	-5	0	67*	6
CCCCNC(=S)N(C)/N=C/c1sc(N2CCCCC2)nc1-c1cccs1	39*	-35	-6	-3	11	13
Cc1cccc(NC(=O)[C@@H](NC(=O)[C@@H]2Cc3ccccc3CN2)C(C)C)c1	0	.	.	2	.	3
COCCCn1c(=NC(C)=O)c(C#N)cc2c(=O)n3cccc(C)c3nc21	18	-26	.	26	7	1
CCOc1ccccc1NC(=O)CSc1nnc2ccc(-c3cccnc3)nn12	-7	-19	40*	-12	-3	5
CC(C)C(NC(=O)c1ccc(C(C)(C)C)cc1)C(=O)N1CCCC1 (centres undefined)	-1	.	.	-6	.	-3
COc1ccc2[nH]c3c(=O)n(Cc4ccc(C(=O)N5CCC(C(N)=O)CC5)cc4)c(=S)[nH]c3c2c1	1	-156	0	-2	61*	-3
Cc1sccc1/C=N/NC(=O)c1cccc2ccccc12	0	-10	-2	5	92*	1
O=C(Cc1cccs1)Nc1ccc(S(=O)(=O)N2CCCC2)cc1	4	-19	0	21	63*	3
CC/S(=N\S(=O)(=O)c1ccc(C)cc1)c1ccccc1 (centres undefined)	-2	-1	.	-4	7	-1
Cc1noc(C)c1S(=O)(=O)N1CCCC1C(=O)O (centres undefined)	-2	.	.	1	.	10
Cc1ccc(NC(=O)CC(C)CC2=NS(=O)(=O)c3ccccc3N2)cc1 (centres undefined)	2	.	.	1	.	7
COC(=O)COc1ccc(/C=C2/NC(=O)N(CC(=O)OC)C2=O)cc1	2	-39	-2	-8	14	7
Cc1ccc(C(=O)Nc2nc(C)c(C(=O)Nc3ccc4c(c3)CCC4)s2)cc1	7	-3	-5	6	-38	-3
COc1ccc(OC)c(NC(=O)CCOc2cccc(C)c2)c1	-3	.	.	-13	.	0
COc1ccccc1N1CCN(C(=O)c2oc3c(c2C)C(=O)CC(C)(C)C3)CC1	-1	.	.	8	.	6

Screens (PubChem BioAssay)
